GLP-1R agonist – GLP-1 receptor (human) agonism. AID 624172. Potency, µM (doses to about 45.6 µM), usual class: activators. 380,000 tested, 0.007% active. HEK293 GLP-1R CRE-luciferase, luminescence, 4-6 h; cells express a hypersensitive GLP-1R form
GLP1R inv ag – acts as inverse agonist at human GLP-1 receptor. P43220. HEK293 GLP-1R CRE-luciferase, luminescence, 24 h; GLP-1R form is constitutively active. Potency, µM (top dose mostly 38.3 µM), hits mostly inhibitors. 410,000 tested, 1.6% active; further: nearly all actives have a fitted effect of over 55% in size
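Cells are plated, allowed 12 hours at 37 deg C, then treated with compounds for 24 hr before luciferase detection reagent is added and luminescence is read after 12 min at room temperature. The HEK293 line carries constitutively active GLP-1R with a cAMP-responsive reporter.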
GLS inh – blocks human kidney-isoform glutaminase activity. O94925. GLS enzymatic activity, qHTS titration. AID 624170. 410,000 tested, 0.21% active. Potency, µM (series often up to 45.5 µM), most hits filed as inhibitors
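hKGA; 45 mM KH2PO4 pH 8.2 + 0.02% Tween-20; cpd via pin tool; 1 mM Gln soln; GluOx/HRP/Amplex Red; RT 30 min; fluor. t0 & final.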
KCNH2 3.1 inh – inhibitors of human KCNH2 3.1 potassium channel isoform | U2OS KCNH2 3.1, thallium flux FluxOr; active compounds read low | activity change, % (tested at about 1.8 µM) | 340,000 tested, 0.95% active | AID 720553;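 active means maximum activity change below -70%; inconclusive means maximum activity change from -70% to -50%; inactive means maximum activity change above -50%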;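 further: thallium influx rate constant from kinetic fluorescence after stimulation buffer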
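Normalized rate constant (relative to positive and negative DMSO controls) derived from a 2 min kinetic fluorescence read after stimulation; U2OS cells expressing the 3.1 isoform via virus at 1.77 x 10^8 /mL.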
HEK293 tox – cytotoxic in the GLP-1 receptor inverse agonist counter-screen; HEK293 cAMP-luciferase reporter cells, luminescence, 24 h; AID 624418; 410,000 tested, 0.13% active; Potency, µM (top dose mostly 38.3 µM), actives largely listed as inhibitors;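 further: loss of luciferase light is scored as toxicity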
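Step one: seed cells (200 cells/uL, DMEM with 10% Nu serum, 1% pen-strep). Step two: 12-hour incubation at 37 deg C. Step three: pin 23 nL compound, incubate 24 hr. Step four: add luciferase reagent, read luminescence 12 min later.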
KCNH2 WT inh – blocks the wildtype human KCNH2 potassium channel; Q12809; U2OS, BacMam KCNH2, thallium flux FluxOr; active compounds read low; activity change, % at 1.84 µM; 340,000 tested, 0.37% active; AID 720551;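 active means maximum activity change below -70%; inconclusive means maximum activity change between -70% and -50%; inactive means maximum activity change above -50%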
Target sequence (Q12809 whole entry, looked up): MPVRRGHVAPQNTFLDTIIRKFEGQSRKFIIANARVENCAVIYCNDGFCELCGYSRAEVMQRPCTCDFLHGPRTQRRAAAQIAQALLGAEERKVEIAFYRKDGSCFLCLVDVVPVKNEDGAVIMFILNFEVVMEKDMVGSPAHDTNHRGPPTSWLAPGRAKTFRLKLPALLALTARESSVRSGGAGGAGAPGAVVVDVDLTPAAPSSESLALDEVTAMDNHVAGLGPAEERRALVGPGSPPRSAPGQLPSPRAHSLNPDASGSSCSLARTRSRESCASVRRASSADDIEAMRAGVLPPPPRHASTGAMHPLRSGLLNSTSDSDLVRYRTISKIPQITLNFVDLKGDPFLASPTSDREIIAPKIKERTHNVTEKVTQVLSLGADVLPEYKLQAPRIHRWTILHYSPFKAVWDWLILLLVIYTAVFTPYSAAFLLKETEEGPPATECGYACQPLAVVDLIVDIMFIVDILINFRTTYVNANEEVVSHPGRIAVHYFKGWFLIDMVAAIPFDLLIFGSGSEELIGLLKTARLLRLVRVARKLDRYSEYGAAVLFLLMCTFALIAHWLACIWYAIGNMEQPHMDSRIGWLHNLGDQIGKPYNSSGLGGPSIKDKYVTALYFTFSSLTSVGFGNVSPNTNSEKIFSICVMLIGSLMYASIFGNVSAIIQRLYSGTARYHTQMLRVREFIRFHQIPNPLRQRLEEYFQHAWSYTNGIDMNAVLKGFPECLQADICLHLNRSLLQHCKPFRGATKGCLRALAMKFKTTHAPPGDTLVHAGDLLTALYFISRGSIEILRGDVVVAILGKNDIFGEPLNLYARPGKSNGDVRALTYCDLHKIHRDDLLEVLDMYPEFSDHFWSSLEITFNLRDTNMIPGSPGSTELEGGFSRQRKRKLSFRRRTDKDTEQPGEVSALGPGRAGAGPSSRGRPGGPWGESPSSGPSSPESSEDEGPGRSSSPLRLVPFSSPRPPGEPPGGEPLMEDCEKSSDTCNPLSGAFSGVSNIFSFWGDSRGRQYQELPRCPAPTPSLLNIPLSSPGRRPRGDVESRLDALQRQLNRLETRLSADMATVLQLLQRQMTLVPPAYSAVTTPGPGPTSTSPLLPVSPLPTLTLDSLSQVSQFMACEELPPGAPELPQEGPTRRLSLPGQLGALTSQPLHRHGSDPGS
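U2OS cells transduced with wild-type KCNH2 virus are loaded with FluxOr dye for 45 min, and thallium flux is measured in kinetic reads before and after stimulation buffer. Rate constants are normalized to DMSO controls.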
Numbers stand for hits; i = inactive; ? = inconclusive; nt = no result given; ! = not confirmed by another sample. A selection: hits, their analogues and other compounds. The true share with any hit is near 2.8%. Unless noted, the call rests on the fitted dose curve; in most records, active means well fitted curve in the direction sought with a large enough effect; inconclusive means small, poorly fitted or top-dose-only effect, or another doubt; inactive means no such curve, though single readings can be large; an effect the other way counts as inactive or inconclusive.

SMILES	GLP-1R agonist	GLP1R inv ag	GLS inh	KCNH2 3.1 inh	HEK293 tox	KCNH2 WT inh
CCOc1ccc(CSC2=NCCN2)cc1[N+](=O)[O-]	i	?	i	-91	?	i
Cc1nc(N2CCN(c3ccccn3)CC2)c2c(C)c(C(=O)Nc3c(C)cc(Br)cc3C)sc2n1	i	2µM	i	-80.3	i	i
CCOC(=O)c1ccc(Nc2nc(-c3cccnc3)nc3ccccc23)cc1	i	8.9µM	i	i	i	i
Clc1ccccc1-c1nnc(-c2ccccc2CNc2ccc(Br)cc2)o1	nt	i	i	nt	i	nt
CCn1nc(C)c(CCN(C)C(=O)Nc2cc(Cl)ccc2C)c1C	nt	i	i	nt	i	nt
Fc1ccccc1CNCCC(Cc1ccccc1)c1ccc2c(c1)OCO2 (centres undefined)	i	?	i	i	?	i
COc1cc([C@H]2c3[nH]c4ccccc4c3C[C@H]3C(=O)N4[C@@H](c5cc(OC)c(OC)c(OC)c5)c5[nH]c6ccccc6c5C[C@H]4C(=O)N23)cc(OC)c1OC	i	10µM	i	i	i	i
COc1cc2c(cc1OC)C(c1ccc(-c3ccc(Cl)cc3Cl)o1)=NCC2	i	?	i	-115	i	i
COc1ccc(CNc2nc3ccccc3n2CCN2CCCCC2)cc1	i	10µM	i	i	?	i
CCc1ccc(NC(=O)Cn2c(=O)n(CCCCC(=O)NCc3ccc4c(c3)OCO4)c(=O)c3ccccc32)cc1	i	i	i	nt	i	nt
CCCCCCCCCCOC(=O)Cn1c(COc2ccc(OC)cc2)[n+](C)c2ccccc21	i	?	i	-93!	?	-116!
COc1cccc(C(=O)NC(=S)Nc2ccccc2N2CCCCC2)c1	i	5.6µM	i	i	i	i
C[C@H]1CN([C@@H](C)CO)S(=O)(=O)c2ccc(-c3ccc(C#N)cc3)cc2O[C@H]1CN(C)C(=O)CN(C)C	i	i	i	nt	i	nt
CSc1nc(=O)c2c(n1C)NC(=O)CC2c1cc(F)cc(F)c1 (centres undefined)	nt	i	i	nt	i	nt
CCC1=C(c2ccc(C)cc2)S(=O)(=O)N=C1N1CCC(C(=O)NCc2ccc(N(C)C)cc2)CC1	nt	i	i	nt	i	nt
CCN(C(=O)c1cccnc1)c1ccccc1	i	i	i	i	i	i
CC1(C)CC(=O)C2=C(C1)N=C1c3ccccc3C(=O)C1C2c1ccc(Cl)cc1 (centres undefined)	i	?	i	i	?	i
CSc1ccccc1NC(=O)c1ccco1	i	i	i	i	i	-281
Nc1nc(-c2ccccc2)c(CCCOc2ccc(NC(=O)CBr)cc2)c(=O)[nH]1	i	i	i	i	10µM	i
Oc1c(C(c2ccccc2F)N2CCCCC2)sc2nc(-c3ccco3)nn12 (centres undefined)	nt	i	i	nt	i	nt
CCO[C@H]1OC(C(=O)NCc2ccccc2)=C[C@@H](c2ccc(C(F)(F)F)cc2)[C@@H]1CCCO	i	10µM	i	i	i	i
Cc1cc(C)cc(OCCSc2nc3ccc(NC(=O)c4cccs4)cc3s2)c1	nt	10µM	i	nt	i	nt
CCOC(=O)N1CCN(CC(=O)Nc2c(C(=O)OC)[nH]c3cc(C)ccc23)CC1	i	i	i	i	i	i
CCCn1c2ccccc2c2cnn(CC(=O)N3CCC(C(=O)OCC)CC3)c(=O)c21	nt	i	i	nt	i	nt
CCC1CCc2sc(C(=O)N(C)CC(=O)Nc3ccc(OC)cc3)cc2C1 (centres undefined)	i	10µM	i	i	i	i
SMILES	GLP-1R agonist	GLP1R inv ag	GLS inh	KCNH2 3.1 inh	HEK293 tox	KCNH2 WT inh
Nc1ccc2nc(-c3ccccc3)sc2c1	i	8.91µM	i	i	i	i
O=[N+]([O-])c1ccc(CSC2=NCCN2)cc1	i	?	i	i	i	i
CCC(C(=O)N(C(C)C)C(C)C)c1ccccc1 (centres undefined)	i	i	i	-145.6	i	i
Cc1cccc(-c2nc(Nc3cccc(O)c3)c3ccccc3n2)c1	i	6.3µM	i	i	i	i
Cc1cccc(N2CCC(N3CCN(C4CCCCC4)C(CCO)C3)CC2)c1C (centres undefined)	i	i	i	i	i	i
Cc1cc(C)c(NC(=O)c2ccc(CNS(=O)(=O)c3cc(C(F)(F)F)ccc3Cl)cc2)c(C)c1	i	6.31µM	i	i	?	i
O=C(CSc1nc2ccccc2c(=O)n1-c1ccc(F)cc1F)c1c[nH]c2ccccc12	i	?	i	i	i	-122
CCN(CCN(C)C)C(=O)C1CCN(S(=O)(=O)c2c(C)noc2/C=C/c2ccccc2F)CC1	i	?	i	i	?	i
OCC1(CCc2ccccc2)CCN(Cc2cc(Cl)ccc2O)CC1	i	?	i	i	i	i
CCCc1noc(-c2ccc(N3CCCCC3)c([N+](=O)[O-])c2)n1	nt	?	i	nt	i	nt
CCc1noc(C)c1C(=O)N1CCN(c2ccc([N+](=O)[O-])cc2)CC1	i	i	i	i	i	i
NS(=O)(=O)c1ccc(CCNC(=O)c2ccc([N+](=O)[O-])s2)cc1	i	i	i	i	i	i
CC(C)CN(C(=O)CSc1nc2ccccc2c(=O)n1C)C1CCS(=O)(=O)C1 (centres undefined)	i	i	i	i	i	i
Cc1ccc(-c2onc(C)c2C)cc1S(=O)(=O)NCc1ccc(N(C)C)cc1	nt	i	i	nt	i	nt
CCN(CC)CC(=O)N1c2ccccc2Sc2ccccc21	i	i	i	i	i	i
Cc1ccc(C(=O)Nc2cc(C(C)C)c(O)c(C(C)C)c2)cc1	i	4.5µM	i	i	i	i
O=C(COc1ccc([N+](=O)[O-])cc1)Nc1nc2c(s1)CCCC2	nt	i	i	nt	i	nt
CCn1c(=S)sc2c(=O)n(CC(=O)Nc3cccc(Cl)c3)c(C)nc21	i	7.94µM	i	i	?	i
Cn1nc(-c2ccc(Cl)cc2)c2cc(C(=O)N3CCCC3)sc21	i	i	i	-209	i	-143
CCCCCCNCC(=O)N1CCC(Cc2ccccc2)CC1	i	?	i	-100.6	?	i
C=C1CCC2C(C)(C)[C@@H](O)CC[C@@]2(C)[C@@H]1COc1ccc2ccc(=O)oc2c1 (some centres undefined)	i	?	i	i	?	i
Cc1c(C(=O)CN2CCN(c3ccccc3)CC2)c2ccccc2n1C	i	i	i	i	i	?
O=C1N/C(=N\N=C\c2ccco2)SC1Cc1ccccc1[N+](=O)[O-] (centres undefined)	i	7.1µM	i	i	4µM	i
CSc1ccc(CN(C)CC(=O)NCc2ccccc2)cc1	i	?	i	i	i	i
C=C(C)COc1ccc2c(C)c(CCC(=O)NC3CC3)c(=O)oc2c1	i	i	i	i	i	i
COCCCNC(=S)Nc1ccc2c(c1)OCCO2	i	i	i	i	i	-87.7

Bioassay records as filed in PubChem.
